This passage reports growth inhibition results from PubChem BioAssay (NCI).

Each structure is given as a SMILES string. About 79,000 compounds went through this panel and 15% of them were active in at least one assay; those are over-represented in the sample as a whole. Values without a mark were called inactive. Activity calls are given as the source filed them. Rule as the data show it: active = growth inhibition above about 70%; inactive = the rest.

Experiment [1] in a line: NCI Yeast Anticancer Drug Screen. Data for the rad50 strain (AID 155).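 Also: 0% = growth of vehicle-only cultures of the same strain.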 The note with it: S. cerevisiae rad50 strain growth inhibition, stronger effect = higher value. The procedure, abridged:
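Yeast carrying a defined DNA repair defect were exposed to test compounds, and growth was compared with vehicle-treated controls to give percent inhibition.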

The nature of experiment [2]: NCI Yeast Anticancer Drug Screen. Data for the mec2-1 strain (AID 157). The note with it: S. cerevisiae mec2-1 strain, stronger effect = higher value. Put shortly: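 Growth inhibition is read against vehicle-treated controls after compound exposure of the mec2-1 yeast strain, which is defective in DNA damage repair or cell cycle control.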
Experiment [3] can be described thus: NCI Yeast Anticancer Drug Screen. Data for the sgs1 mgt1 strain (AID 161).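 Also: 0% = growth of cultures given vehicle only.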 The note with it: S. cerevisiae sgs1 mgt1 strain, stronger effect = higher value. Put shortly:
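Percent growth inhibition was derived by comparing compound-exposed mutant yeast with vehicle-exposed cultures. The strain carries alterations in DNA damage repair.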

The nature of experiment [4]: NCI Yeast Anticancer Drug Screen. Data for the cln2 rad14 strain (AID 165).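 Also: 0% = growth equal to vehicle treated cultures.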 The note with it: S. cerevisiae cln2 rad14 strain, stronger effect = higher value. Put shortly:
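Growth inhibition, relative to vehicle-treated controls, is the read-out. The test organism is a yeast strain with defined genetic alterations, cln2 rad14.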

A short description of experiment [5]: NCI Yeast Anticancer Drug Screen. Data for the bub3 strain (AID 167). The note with it: S. cerevisiae bub3 mutant strain, stronger effect = higher value. Put shortly:
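Compounds were applied to a genetically altered yeast strain carrying a cell-cycle control defect. Growth inhibition was scored against vehicle-treated controls.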

Experiment [6] in a line: NCI Yeast Anticancer Drug Screen. Data for the mlh1 rad18 strain (AID 175). The note with it: S. cerevisiae mlh1 rad18 strain growth inhibition, stronger effect = higher value. Put shortly: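 Cells of a genetically altered yeast strain, deficient in DNA damage repair, were treated with compound. Their growth was then compared with that of vehicle-treated cultures to give inhibition.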

[7] abbreviates: at 5.0 µM (retest, dose inferred, filed as 0.5).
Setting [8] is: at 50.0 µM (retest, dose inferred, filed as 5.0).

Turning to `C[n+]1[se]nc2cc(C(=O)c3ccccc3)ccc21` (tested in a mixture with another compound), the growth inhibition in experiment [1] (setting [7]) was 99% (active); in experiment [1] (setting [8]), 99% (active); in experiment [1] (at 50.0 µM), 99.3% (active); in experiment [2] (setting [7]), 99% (active); in experiment [2] (setting [8]) it was 99% (active); in experiment [2] (at 50.0 µM), 99.2% (active). Moreover, the growth inhibition in experiment [3] (setting [7]) is 98% (active); in experiment [3] (setting [8]) it was 99% (active); in experiment [3] (at 50.0 µM), 99% (active); in experiment [4] (setting [7]), 96% (active); in experiment [4] (setting [8]), 99% (active); in experiment [4] (at 50.0 µM) it was 99% (active). For the same compound, the growth inhibition in experiment [5] (setting [7]) is 98% (active); in experiment [5] (setting [8]), 99% (active); in experiment [5] (at 50.0 µM) it was 99% (active); in experiment [6] (setting [7]), 99% (active); in experiment [6] (setting [8]), 99% (active); in experiment [6] (at 50.0 µM) it was 99.3% (active).
`[Ni+2].[O-][Cl+3]([O-])([O-])O.c1ccc([PH+](CC[PH+](c2ccccc2)c2ccccc2)c2ccccc2)cc1.c1ccc([PH+](CC[PH+](c2ccccc2)c2ccccc2)c2ccccc2)cc1`: the growth inhibition in experiment [1] (setting [7]) is 4%; in experiment [1] (setting [8]), 13%; in experiment [1] (at 50.0 µM), 48.6%; in experiment [2] (setting [7]), -1%; in experiment [2] (setting [8]) it was 12%; in experiment [2] (at 50.0 µM), 41.8%. In addition, the growth inhibition in experiment [3] (setting [7]) was 1%; in experiment [3] (setting [8]) it was 32%; in experiment [3] (at 50.0 µM), 59.2%; in experiment [4] (setting [7]), 3%; in experiment [4] (setting [8]), -3%; in experiment [4] (at 50.0 µM), 9.05%. For the same compound, the growth inhibition in experiment [5] (setting [7]) is 4%; in experiment [5] (setting [8]), 31%; in experiment [5] (at 50.0 µM), 43.9%; in experiment [6] (setting [7]), 3%; in experiment [6] (setting [8]) it was 26%; in experiment [6] (at 50.0 µM) it was 72% (active).
Turning to `CCc1ccc2c(c1)N(CCCN(CCCl)CCCl)c1ccccc1S2`, the growth inhibition in experiment [1] (setting [7]) was -4%; in experiment [1] (setting [8]), 85% (active); in experiment [1] (at 50.0 µM), 98.5% (active); in experiment [2] (setting [7]), 44%; in experiment [2] (setting [8]) it was 59%; in experiment [2] (at 50.0 µM), 99.2% (active). Further, the growth inhibition in experiment [3] (setting [7]) is -4%; in experiment [3] (setting [8]) it was 89% (active); in experiment [3] (at 50.0 µM), 98.6% (active); in experiment [4] (setting [7]) it was -1%; in experiment [4] (setting [8]) it was 53%; in experiment [4] (at 50.0 µM) it was 96.8% (active). Also, the growth inhibition in experiment [5] (setting [7]) is -1%; in experiment [5] (setting [8]), 94% (active); in experiment [5] (at 50.0 µM), 98.5% (active); in experiment [6] (setting [7]) it was -2%; in experiment [6] (setting [8]), 94% (active); in experiment [6] (at 50.0 µM), 98.6% (active).
Take `NCC(O)c1cccc(O)c1` (configuration not stated): the growth inhibition was -18% in experiment [1] (setting [7]); 77% (active) in experiment [1] (setting [8]); 70.3% (active) in experiment [1] (at 50.0 µM); -12% in experiment [2] (setting [7]); 50% in experiment [2] (setting [8]); 40.2% in experiment [2] (at 50.0 µM). In addition, the growth inhibition in experiment [3] (setting [7]) was -8%; in experiment [3] (setting [8]), 51%; in experiment [3] (at 50.0 µM) it was 66.3%; in experiment [4] (setting [7]) it was 24%; in experiment [4] (setting [8]), 65%; in experiment [4] (at 50.0 µM), 60%. In addition, the growth inhibition in experiment [5] (setting [7]) was 12%; in experiment [5] (setting [8]) it was 77% (active); in experiment [5] (at 50.0 µM) it was 75.2% (active); in experiment [6] (setting [7]) it was 11%; in experiment [6] (setting [8]), 92% (active); in experiment [6] (at 50.0 µM) it was 65.3%.
For the compound `Cc1cc(N(CCCl)CCCl)ccc1CN1CCCN(Cc2ccc(N(CCCl)CCCl)cc2C)C1c1ccc(N(CCCl)CCCl)cc1C`, the growth inhibition in experiment [1] (setting [7]) was 4%; in experiment [1] (setting [8]), 98% (active); in experiment [1] (at 50.0 µM), 98% (active); in experiment [2] (setting [7]), -2%; in experiment [2] (setting [8]) it was 99% (active); in experiment [2] (at 50.0 µM) it was 98% (active). Besides, the growth inhibition is 2% in experiment [3] (setting [7]); 99% (active) in experiment [3] (setting [8]); 98.8% (active) in experiment [3] (at 50.0 µM); 1% in experiment [4] (setting [7]); 98% (active) in experiment [4] (setting [8]); 87% (active) in experiment [4] (at 50.0 µM). Moreover, the growth inhibition in experiment [5] (setting [7]) is 7%; in experiment [5] (setting [8]), 99% (active); in experiment [5] (at 50.0 µM) it was 97.7% (active); in experiment [6] (setting [7]), 21%; in experiment [6] (setting [8]) it was 98% (active); in experiment [6] (at 50.0 µM), 98.6% (active).
Consider `O/N=C/c1ccc2c(c1)OCO2`, for which the growth inhibition is 91% (active) in experiment [1] (setting [7]); 99% (active) in experiment [1] (setting [8]); -1.6% in experiment [1] (at 50.0 µM); 100% (active) in experiment [2] (setting [7]); 100% (active) in experiment [2] (setting [8]); -1.95% in experiment [2] (at 50.0 µM). For the same compound, the growth inhibition is 46% in experiment [3] (setting [7]); 100% (active) in experiment [3] (setting [8]); 38.3% in experiment [3] (at 50.0 µM); 35% in experiment [4] (setting [7]); 99% (active) in experiment [4] (setting [8]); -34.2% in experiment [4] (at 50.0 µM). The growth inhibition is 98% (active) in experiment [5] (setting [7]); 99% (active) in experiment [5] (setting [8]); 4.25% in experiment [5] (at 50.0 µM); 99% (active) in experiment [6] (setting [7]); 99% (active) in experiment [6] (setting [8]); -14.1% in experiment [6] (at 50.0 µM).
Regarding `O=C1C(Br)=CC2(C=C1Br)CCNc1c(O)c3c4c(c12)=NCCC=4C=N3`, the growth inhibition was 31% in experiment [1] (setting [7]); 72% (active) in experiment [1] (setting [8]); 57.9% in experiment [1] (at 50.0 µM); 15% in experiment [2] (setting [7]); 44% in experiment [2] (setting [8]); 46.5% in experiment [2] (at 50.0 µM). Besides, the growth inhibition in experiment [3] (setting [7]) is 17%; in experiment [3] (setting [8]), 71% (active); in experiment [3] (at 50.0 µM), 54.2%; in experiment [4] (setting [7]), -1%; in experiment [4] (setting [8]) it was 50%; in experiment [4] (at 50.0 µM), 24.9%. The growth inhibition in experiment [5] (setting [7]) was -14%; in experiment [5] (setting [8]), 78% (active); in experiment [5] (at 50.0 µM) it was 49.6%; in experiment [6] (setting [7]), 25%; in experiment [6] (setting [8]), 75% (active); in experiment [6] (at 50.0 µM) it was 57.5%.
For the compound `CC12CCC3C(CCC4CC(N5CCCCC5)=CCC43C)C1CCC2O` (configuration not stated), the growth inhibition in experiment [1] (setting [7]) is -3%; in experiment [1] (setting [8]) it was 98% (active); in experiment [1] (at 50.0 µM), 48.5%; in experiment [2] (setting [7]), -12%; in experiment [2] (setting [8]) it was 97% (active); in experiment [2] (at 50.0 µM), 89.4% (active). Further, the growth inhibition is 5% in experiment [3] (setting [7]); 99% (active) in experiment [3] (setting [8]); 47.1% in experiment [3] (at 50.0 µM); 5% in experiment [4] (setting [7]); 98% (active) in experiment [4] (setting [8]); 73% (active) in experiment [4] (at 50.0 µM). For the same compound, the growth inhibition in experiment [5] (setting [7]) is -8%; in experiment [5] (setting [8]), 98% (active); in experiment [5] (at 50.0 µM) it was 84.5% (active); in experiment [6] (setting [7]), -3%; in experiment [6] (setting [8]), 98% (active); in experiment [6] (at 50.0 µM), 98.5% (active).
With `Cn1cc(/C=C/[N+](=O)[O-])c2ccccc21`, the growth inhibition in experiment [1] (setting [7]) was 7%; in experiment [1] (setting [8]), 95% (active); in experiment [1] (at 50.0 µM), 97.1% (active); in experiment [2] (setting [7]), -2%; in experiment [2] (setting [8]), 96% (active); in experiment [2] (at 50.0 µM), 97.3% (active). Further, the growth inhibition in experiment [3] (setting [7]) is 2%; in experiment [3] (setting [8]), 97% (active); in experiment [3] (at 50.0 µM), 98.4% (active); in experiment [4] (setting [7]) it was 26%; in experiment [4] (setting [8]), 98% (active); in experiment [4] (at 50.0 µM) it was 96.5% (active). In addition, the growth inhibition in experiment [5] (setting [7]) was 22%; in experiment [5] (setting [8]), 97% (active); in experiment [5] (at 50.0 µM), 97.7% (active); in experiment [6] (setting [7]), 19%; in experiment [6] (setting [8]), 97% (active); in experiment [6] (at 50.0 µM), 97.3% (active).
